Experimental data reported in PubChem BioAssay (NCI).
Compounds without any hit were thinned out: in the full panel of roughly 83,000, 20% have a hit.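 In brief: 96-well plates, 48 h treatment, single concentration, percent growth endpoint.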 Values without a mark were called inactive. Calls of active or inactive are those of the source. How the source made its calls: active means growth percent below 10; inactive means the rest.

Experiments:
Experiment in all cases: NCI-60 one-dose screen, 48 h (100 = growth as untreated, 0 = no growth, -100 = all killed)
Conditions in all cases: 10 µM unless noted
NCI-H23 lung = tested on: NCI-H23 lung
NCI-H226 lung = tested on: NCI-H226 lung
NCI-H322M lung = tested on: NCI-H322M lung
HOP-62 NSCLC = tested on: HOP-62 NSCLC
NCI-H460 lung = tested on: NCI-H460 lung
HOP-92 NSCLC = tested on: HOP-92 NSCLC
A549/ATCC NSCLC = tested on: A549/ATCC NSCLC
786-0 renal = tested on: 786-0 renal
COLO 205 colon = tested on: COLO 205 colon
DU-145 prostate = tested on: DU-145 prostate
K-562 leukemia = tested on: K-562 leukemia
MALME-3M melanoma = tested on: MALME-3M melanoma
MDA-MB-231 breast = tested on: MDA-MB-231 breast
SF-268 CNS = tested on: SF-268 CNS
SF-295 CNS = tested on: SF-295 CNS
SF-539 CNS = tested on: SF-539 CNS
UACC-257 melanoma = tested on: UACC-257 melanoma
M14 melanoma = tested on: M14 melanoma
NCI-H522 lung = tested on: NCI-H522 lung
RXF 393 renal = tested on: RXF 393 renal

SMILES | growth (NCI-H23 lung) | growth (NCI-H226 lung) | growth (NCI-H322M lung) | growth (HOP-62 NSCLC) | growth (NCI-H460 lung) | growth (HOP-92 NSCLC) | growth (A549/ATCC NSCLC) | growth (786-0 renal) | growth (COLO 205 colon) | growth (DU-145 prostate) | growth (K-562 leukemia) | growth (MALME-3M melanoma) | growth (MDA-MB-231 breast) | growth (SF-268 CNS) | growth (SF-295 CNS) | growth (SF-539 CNS) | growth (UACC-257 melanoma) | growth (M14 melanoma) | growth (NCI-H522 lung) | growth (RXF 393 renal)
CN1CCN(c2cc(F)c(NC3=C(Cl)C(=O)c4ncccc4C3=O)c(F)c2)CC1 | -61.2% (active) | 85.3% | 102% | 83.3% | 9.91% (active) | -79.9% (active) | 74.6% | -72% (active) | 34% | -67.6% (active) | -0.834% (active) | -96.1% (active) | -32% (active) | 48.7% | 78.8% | -25.1% (active) | -62.2% (active) | -40.5% (active) |  | 
N/C(=N\N=C\c1cc2ccccc2[nH]1)N/N=C/c1cc2ccccc2[nH]1 | 96.3% | 93.7% | 100% | 95.7% | 95.7% | 76.6% |  | 98.7% | 102% | 112% | 61.6% | 87.9% | 99.9% | 103% | 111% | 104% | 107% | 99.4% |  | 
C[C@H]1[C@H](C)CC[C@]2(CO)CC[C@]3(C)C(=CC[C@@H]4[C@@]5(C)CCCNC(C)(C)[C@@H]5CC[C@]43C)[C@H]12 | 36.1% | -99% (active) | -17.9% (active) | -23.1% (active) |  | -5.92% (active) | 12% | -81% (active) | -78.3% (active) | -17.4% (active) | -49.1% (active) | -71.9% (active) | -54.8% (active) | 5.71% (active) | -64.6% (active) | -36.5% (active) | -36.9% (active) | -73.2% (active) | -77.8% (active) | -27.9% (active)
O=C(/C=C/c1ccc[nH]1)c1ccc(-n2ccc(C(F)(F)F)n2)cc1 | 90.1% | 91.5% | 72.4% | 104% | 99.1% | 96.3% | 50.6% | 45.4% | 122% | 96.4% | 68.1% | 86% | 22.7% | 34.2% | 70.2% | 14.3% | 96.7% | 94.5% |  | 50%
CCCOc1nc(SCCC)nc2c1cnn2-c1ccccc1 | 93.8% | 96.6% | 137% | 126% | 101% | 98.2% |  | 105% | 103% | 110% |  | 119% | 105% | 87.7% | 108% | 98.4% | 113% | 109% | 3.95% (active) | 
CN1C(=O)N(C)C2NC(N/N=C/c3ccccc3)=NC21 (stereo unspecified) | 100% | 95% | 94.5% | 94.5% | 103% | 102% |  | 104% | 106% | 108% | 107% | 97.9% | 104% | 99.8% | 101% | 94.9% | 98.8% | 98.8% |  | 
C=C(C)[C@@H]1CC[C@]2(C(=O)O)CC[C@]3(C)[C@H](CC[C@@H]4[C@@]5(C)C[C@@H](CC#Cc6ccc(Br)cc6)C(=O)C(C)(C)[C@@H]5CC[C@]43C)[C@@H]12 | 31.2% | 17.3% | 65.7% | 52.3% |  | 65.8% | 33.1% | 63.1% | 69.1% | 40% | 42.8% | -19.9% (active) | 0.351% (active) | 72.1% | 58.9% | 61.1% | 52.7% |  | 17.3% | 52.6%
O=C(CN1CCOCC1)Nc1ccc2ncnc(Nc3ccc(Oc4cccc(C(F)(F)F)c4)c(Cl)c3)c2c1 | 68.8% | 75% | 16.6% | 73.9% | 64.1% | 53% | 51.2% | 65.3% | 76.9% | 40.8% | 35% | 73.4% | 60.1% | 59.6% | 63.5% | 78.8% | 83.3% | 64% |  | 
Cc1ccccc1CNc1ccc(N2CCOCC2)cc1 | 99.1% | 107% | 98.3% | 117% | 112% | 115% | 103% | 107% | 108% | 102% | 101% | 102% | 101% | 93.4% | 99.2% | 111% | 103% | 100% |  | 114%
CCC(C)N(CCNc1cc(OC)cc2cccnc12)CCC(C)C (stereo unspecified) | 71.7% | 88% | 111% | 62.4% | 78.3% | 87.9% | 61.6% | 95.7% | 68.3% | 95.6% | 83.2% | 121% | 84.5% | 78.6% | 97% | 101% | 87.3% | 82.4% |  | 
COc1cccc(CCC(=O)c2cc3c(N)c(C(=O)Nc4ccccc4)sc3nc2C)c1 | 67.9% | 71.5% | 52.7% | 45.1% | 11.7% | 74.2% | 39.6% | 50.2% | 37.1% | 65.8% | 12.2% | 27% | 44.9% | 53.4% | 24.9% | 23.9% | 63.3% | 23.3% |  | 
CCOC(=O)c1ccc(Nc2ccnc(SCC(=O)c3ccc(C#N)cc3)n2)cc1 | 79.9% | 61.4% | 90.5% | 63.4% | 90.5% | 105% |  | 78.4% | 70.8% | 79.4% | 50.6% | 80.9% | 81.2% | 78% | 76.2% | 83% | 77.7% | 50.5% | 27% | 
COc1cccc(/C=C2\COc3ccc(-c4ccccc4)cc3C2=O)c1 | 44.9% | 65.7% | 45.4% | -32.3% (active) | -22.3% (active) | -3.57% (active) | 37% | -45.4% (active) | -23.4% (active) | -40.2% (active) | -2.92% (active) | 101% | 32.3% | 4.23% (active) | -44.8% (active) | -29.8% (active) | 49.2% | 23.6% |  | 
CC(=O)OCC(=O)C1(O)C(C)CC2C3C=C(C)C4=Cc5c(cnn5-c5ccccc5)CC4(C)C3C(O)CC21C (stereo unspecified) | 8.49% (active) | 43.2% | 57.9% | 7.4% (active) | 6.3% (active) | -0.484% (active) | 24.5% | -39.2% (active) | -70.1% (active) | 27.1% | 2.57% (active) | 25.6% | -11.2% (active) | 31.1% | -51.1% (active) | -21.3% (active) | 52.3% | -4.56% (active) |  | -5.14% (active)
Nc1nnc2cc(Cl)ccc2n1 | 110% | 92% | 94.5% | 115% | 115% | 65.6% |  | 129% | 103% | 105% | 83.9% | 126% | 96.9% | 112% | 140% | 111% | 127% | 113% |  | 
COc1ccc(C2CC(c3cccc(Nc4ccncc4)c3)=NN2c2ccc(Cl)cc2)cc1 (stereo unspecified) | 83% | 88.8% | 73.7% | 25.3% | -85.9% (active) | 51.5% | 35.9% | 102% | -65.9% (active) | 23.6% | 0.0732% (active) | -49.9% (active) | 40.6% | 62.1% | 53.9% | 76.4% | 12.6% | 100% |  | 
CC1=CC2(C)/C=C(C)/C=C\CC(O)/C=C3/C=CC(=C4C(=O)OC2(CC1C)C4=O)OC3 (stereo unspecified) | -97.5% (active) | 59.4% | 98.8% | 90.9% | 29.2% | -75.7% (active) | 8.64% (active) | -92.1% (active) | -80.5% (active) | -85.4% (active) | 2.75% (active) | -96.3% (active) | 24.2% | -22.4% (active) | 41.4% | -82.1% (active) | -57% (active) | -77.1% (active) |  | 
